This note sets out measurements from PubChem BioAssay (NCI).

Among the test systems are SR leukemia; RPMI-8226 leukemia; OVCAR-8 ovarian; OVCAR-5 ovarian; OVCAR-4 ovarian; SK-OV-3 ovarian; IGROV1 ovarian; HS 578T breast; NCI/ADR-RES ovarian; T-47D breast; BT-549 breast; MDA-MB-435 melanoma; SW-620 colon; MCF7 breast; HCT-116 colon; HCC-2998 colon; KM12 colon; MDA-MB-468 breast; OVCAR-3 ovarian.
Holding throughout (assay): NCI-60 one-dose screen, 48 h (100 = growth as untreated, 0 = no growth, -100 = all killed)
What all share (conditions): 10 µM

About 83,000 compounds went through this panel and 20% of them were active in at least one assay; those are over-represented in the sample as a whole.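 Method: cells in 96-well plates; compound added at one concentration; 48 h incubation; percent growth measured; values under 10 scored active.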 Values without a mark were called inactive. The source made the active and inactive calls.

Regarding `O=C(NO)c1ccc(CNC(=O)[C@H]2Cc3c([nH]c4ccccc34)[C@H](c3ccccc3)N2)cc1`, the growth in the assay on SR leukemia is 23.8%; with RPMI-8226 leukemia, 15.1%; in the assay on OVCAR-8 ovarian it was 24.7%; in the assay with OVCAR-5 ovarian, 15.3%; with OVCAR-4 ovarian, 53.7%; in the assay on SK-OV-3 ovarian, -3.43% (active). Besides, the growth with IGROV1 ovarian was 46.9%; in the assay with HS 578T breast, 17.3%; with NCI/ADR-RES ovarian it was 63%; with T-47D breast it was -17.7% (active); with BT-549 breast, 55.4%; in the assay on MDA-MB-435 melanoma, 5.21% (active). Also, the growth is -43.7% (active) in the assay with SW-620 colon; 14.4% with MCF7 breast; 10.1% in the assay with HCT-116 colon; 16.9% with HCC-2998 colon; 31.1% in the assay with KM12 colon; -6.19% (active) in the assay with MDA-MB-468 breast.
On to `O=C(CNc1nc(-c2ccccc2)cs1)Nc1cccc([N+](=O)[O-])c1`, for which the growth in the assay on SR leukemia is 2.8% (active); in the assay on RPMI-8226 leukemia it was -18% (active); in the assay with OVCAR-8 ovarian, -11.1% (active); with OVCAR-5 ovarian it was -92.8% (active); in the assay with OVCAR-4 ovarian it was -45.7% (active); in the assay on SK-OV-3 ovarian, -22% (active). In addition, the growth with IGROV1 ovarian is -47.4% (active); in the assay on HS 578T breast, -19.2% (active); with NCI/ADR-RES ovarian, -61.4% (active); in the assay with T-47D breast it was -49.9% (active); with MDA-MB-435 melanoma, -77.9% (active); with SW-620 colon it was -66.7% (active). Moreover, the growth in the assay with MCF7 breast was -81.6% (active); in the assay on HCT-116 colon, -34.2% (active); with KM12 colon it was -44% (active); in the assay with MDA-MB-468 breast, -90.6% (active).
As for `COc1cccc(COc2ccc(/C=C3\Oc4cc(O)ccc4C3=O)cc2)c1`, the growth in the assay on SR leukemia is 21.4%; in the assay on RPMI-8226 leukemia it was 32.1%; in the assay on OVCAR-8 ovarian it was 23.6%; with OVCAR-5 ovarian, 77.6%; with OVCAR-4 ovarian, -9.02% (active); in the assay with SK-OV-3 ovarian, 77.4%. Also, the growth with OVCAR-3 ovarian was 24.9%; with HS 578T breast, -7.04% (active); with NCI/ADR-RES ovarian it was 24.8%; with T-47D breast, 44.3%; with BT-549 breast, 15.3%; in the assay with MDA-MB-435 melanoma it was 37.2%. Moreover, the growth was 36% in the assay with SW-620 colon; 37.8% in the assay with MCF7 breast; 1.73% (active) in the assay on HCT-116 colon; 25.2% in the assay with HCC-2998 colon; 26.1% with KM12 colon; 12.2% in the assay with MDA-MB-468 breast.
`COc1ccc2c3nc4cc(C)c(C)cc4nc3n(CCN(C)C)c2c1`: the growth is 9.88% (active) in the assay on SR leukemia; 9.26% (active) in the assay on RPMI-8226 leukemia; -56.4% (active) in the assay on OVCAR-8 ovarian; 24.5% in the assay on OVCAR-5 ovarian; -26.1% (active) with OVCAR-4 ovarian; -12.8% (active) in the assay with SK-OV-3 ovarian. Further, the growth with IGROV1 ovarian is -8.59% (active); with HS 578T breast, 49.1%; with NCI/ADR-RES ovarian it was 0.91% (active); in the assay with T-47D breast, -12.2% (active); in the assay on MDA-MB-435 melanoma, -76.1% (active); in the assay with SW-620 colon, -51.6% (active). The growth with MCF7 breast is -16.6% (active); in the assay with HCC-2998 colon it was -56.1% (active); with KM12 colon, -18% (active); in the assay with MDA-MB-468 breast, -10.9% (active).
`O=C(Cn1nc(-c2ccccc2)ccc1=O)NN1C(=O)c2ccccc2C1=O`: the growth in the assay with SR leukemia is 91.4%; in the assay on RPMI-8226 leukemia, 95.7%; in the assay with OVCAR-8 ovarian, 81.9%; with OVCAR-5 ovarian, 120%; with OVCAR-4 ovarian, 94.7%; in the assay with SK-OV-3 ovarian it was 117%. Besides, the growth was 124% in the assay with IGROV1 ovarian; 125% in the assay with OVCAR-3 ovarian; 73.4% in the assay with HS 578T breast; 96.2% in the assay on T-47D breast; 110% in the assay on BT-549 breast; 107% with MDA-MB-435 melanoma. The growth in the assay with SW-620 colon was 115%; with MCF7 breast, 81.7%; in the assay on HCT-116 colon it was 106%; with HCC-2998 colon it was 108%; in the assay on KM12 colon it was 103%; with MDA-MB-468 breast, 92.3%.
With `CN1CCc2c(sc3ncnc(N/N=C/c4cn(-c5ccccc5)nc4-c4ccc(Cl)cc4)c23)C1`, the growth is 8.8% (active) in the assay on SR leukemia; 23.7% with RPMI-8226 leukemia; -26.1% (active) with OVCAR-8 ovarian; 27% in the assay on OVCAR-5 ovarian; -9.33% (active) in the assay on OVCAR-4 ovarian; 64% with SK-OV-3 ovarian. Further, the growth was 1.89% (active) in the assay with IGROV1 ovarian; 46.6% in the assay with HS 578T breast; -35.3% (active) in the assay on NCI/ADR-RES ovarian; 35.9% in the assay with T-47D breast; 41.1% in the assay on BT-549 breast; 41.9% with MDA-MB-435 melanoma. The growth in the assay with SW-620 colon was 10.8%; in the assay with MCF7 breast, -31.6% (active); in the assay with HCC-2998 colon, 5.24% (active); in the assay with KM12 colon, 21.6%; with MDA-MB-468 breast, -55.4% (active).
On to `CCOC(=O)C1=C(N)N(c2ccccc2)C2=C(C(=O)CC(C)(C)C2)C1c1ccccc1OC` (centres undefined), for which the growth was 95% in the assay with SR leukemia; 100% in the assay with RPMI-8226 leukemia; 108% in the assay with OVCAR-8 ovarian; 103% in the assay on OVCAR-5 ovarian; 102% in the assay on OVCAR-4 ovarian; 98.2% in the assay on SK-OV-3 ovarian. The growth with OVCAR-3 ovarian was 112%; in the assay with HS 578T breast, 106%; in the assay on NCI/ADR-RES ovarian, 96.6%; in the assay on T-47D breast, 92.7%; in the assay with BT-549 breast, 105%; in the assay with MDA-MB-435 melanoma, 112%. Moreover, the growth with SW-620 colon was 107%; with MCF7 breast, 89.7%; with HCT-116 colon, 101%; in the assay with HCC-2998 colon, 101%; with KM12 colon it was 113%; with MDA-MB-468 breast, 88.7%.
Consider `Cc1cc(C)nc(NS(=O)(=O)c2ccc(N/C(N)=N/c3nccc(-c4cccs4)n3)cc2)n1`, for which the growth in the assay with SR leukemia is 92.3%; in the assay on RPMI-8226 leukemia, 87%; in the assay on OVCAR-8 ovarian, 101%; in the assay with OVCAR-5 ovarian it was 107%; in the assay with OVCAR-4 ovarian it was 93.6%; with SK-OV-3 ovarian it was 84.4%. For the same molecule, the growth was 72.6% in the assay with IGROV1 ovarian; 77.7% with HS 578T breast; 101% in the assay on NCI/ADR-RES ovarian; 78.8% in the assay with T-47D breast; 111% with BT-549 breast; 106% with MDA-MB-435 melanoma. Further, the growth in the assay with SW-620 colon is 102%; in the assay on MCF7 breast, 67.6%; in the assay on HCT-116 colon it was 96.4%; with HCC-2998 colon it was 127%; in the assay with KM12 colon, 96.9%; in the assay on MDA-MB-468 breast, 106%.
`NS(=O)(=O)c1ccc(NC(=O)CSc2ccc(-c3ccc(Cl)cc3)nn2)c(Br)c1`: the growth with SR leukemia was 66.4%; in the assay on RPMI-8226 leukemia, 72.5%; in the assay with OVCAR-8 ovarian it was 3.04% (active); in the assay with OVCAR-5 ovarian it was 73.3%; in the assay on OVCAR-4 ovarian it was 29.8%; in the assay with SK-OV-3 ovarian, 60.2%. For the same molecule, the growth in the assay on IGROV1 ovarian was 63.4%; in the assay with HS 578T breast, 4.72% (active); in the assay on NCI/ADR-RES ovarian, 70%; in the assay with T-47D breast, 41.6%; with BT-549 breast, 26.8%; in the assay on MDA-MB-435 melanoma, 84.8%. The growth was 82.8% in the assay on SW-620 colon; 26.8% in the assay on MCF7 breast; 26.6% with HCT-116 colon; 58.2% in the assay with HCC-2998 colon; 64.6% in the assay on KM12 colon.
With `CCOc1ccc(/C=N/NC(=O)Cn2nc(Cc3ccccc3)c3onc(C)c3c2=O)cc1`, the growth was 78.1% in the assay on SR leukemia; 76.2% with RPMI-8226 leukemia; 5.16% (active) in the assay with OVCAR-8 ovarian; 60.9% in the assay on OVCAR-5 ovarian; 10.6% in the assay on OVCAR-4 ovarian; -5.84% (active) with SK-OV-3 ovarian. Besides, the growth was 14.7% in the assay on OVCAR-3 ovarian; -12.7% (active) in the assay with HS 578T breast; 16.1% in the assay on NCI/ADR-RES ovarian; 44.9% in the assay with T-47D breast; 6.06% (active) with BT-549 breast; 55.3% with MDA-MB-435 melanoma. The growth in the assay with SW-620 colon was 43.3%; in the assay on MCF7 breast, 28.3%; in the assay on HCT-116 colon it was 10.3%; in the assay with HCC-2998 colon it was 60.6%; with KM12 colon, 66.4%; with MDA-MB-468 breast, -7.05% (active).
As for `CCOP(=O)(OCC)O[C@H]1CC[C@]2(C)[C@H]3CC[C@@H]4[C@@H]([C@](C)(O)CCC=C(C)C)CC[C@@]4(C)[C@]3(C)CC[C@H]2C1(C)C`, the growth is -7.18% (active) in the assay with SR leukemia; 2.3% (active) in the assay with RPMI-8226 leukemia; 32.9% in the assay on OVCAR-8 ovarian; 44% in the assay on OVCAR-5 ovarian; 38.8% with OVCAR-4 ovarian; 37% with SK-OV-3 ovarian. Further, the growth with IGROV1 ovarian is 55%; in the assay on HS 578T breast, 11.4%; with NCI/ADR-RES ovarian, 36%; with T-47D breast, 9.26% (active); in the assay with BT-549 breast it was -14.5% (active); in the assay on MDA-MB-435 melanoma it was 29.9%. Besides, the growth was 14.9% in the assay with SW-620 colon; -0.325% (active) in the assay on MCF7 breast; 9.92% (active) in the assay with HCT-116 colon; 36% in the assay on HCC-2998 colon; 21.1% with KM12 colon; -23.3% (active) in the assay on MDA-MB-468 breast.
For `Cc1ccc(/C=C/C(=O)c2ccc(NC(=O)CSc3nnc(-c4c[nH]c5ccccc45)n3-c3ccccc3)cc2)cc1`, the growth is 72.4% in the assay on SR leukemia; 4.29% (active) in the assay on RPMI-8226 leukemia; 96.4% in the assay with OVCAR-8 ovarian; 103% with OVCAR-5 ovarian; 85.2% in the assay on OVCAR-4 ovarian; 106% with SK-OV-3 ovarian. The growth in the assay on IGROV1 ovarian was 93.1%; in the assay with HS 578T breast, 83.8%; with NCI/ADR-RES ovarian, 93.6%; in the assay on T-47D breast, 54.2%; in the assay with MDA-MB-435 melanoma it was 72.8%; in the assay with SW-620 colon, 90.1%. Moreover, the growth is 8.55% (active) with MCF7 breast; -40.2% (active) in the assay on HCT-116 colon; 83.8% in the assay with HCC-2998 colon; 78.7% in the assay with KM12 colon; 85.7% in the assay on MDA-MB-468 breast.
